The values that follow come from the OligoGym collection.
Note: reference of the scale not given here.

The target of the first experiment is HSPA1A. The experiment can be described thus: pooled miR-30 sensor sort-seq; sequence = guide strand. As to conditions: shRNA.
The sequence TACTAGGAAATGCAAAGTCTTG had a sensor-assay potency score (higher = more potent) of -1.4.

AAATTGAGAACTGACAAACAGA: the sensor-assay potency score (higher = more potent) was -0.814.

TAAAAAGAAGAAATAGTCGTAA registered a sensor-assay potency score (higher = more potent) of 0.289.

Regarding TTGTCCAGCACCTTCTTCTTGT, the sensor-assay potency score (higher = more potent) was determined as 0.221.

As for TTGACACTTGTCCAGCACCTTC, the sensor-assay potency score (higher = more potent) is -1.05.

In the case of TTGTCGGCCTCGCTGATCTTGC, the sensor-assay potency score (higher = more potent) was -1.46.

On to TTCAACATTGCAAACACAGGAA, for which the sensor-assay potency score (higher = more potent) turned out to be 0.422.

TCAACATTGCAAACACAGGAAA had a sensor-assay potency score (higher = more potent) of -1.05.

TTAAAAAGAAGAAATAGTCGTA gave a sensor-assay potency score (higher = more potent) of 0.533.

A further experiment concerns the target HSPA1L. The experiment is described as above. As to conditions: shRNA.
Turning to TAGAGTTTTGTGATGATAGGGT, the sensor-assay potency score (higher = more potent) was 0.798.

TTAGTCAATACCATCGAAGAGA registered a sensor-assay potency score (higher = more potent) of -1.19.

Take TAAGTCCAGCAATCACACCTGC: the sensor-assay potency score (higher = more potent) was -0.0929.

As to TTTATCAGACTCACTAATCTTG, the sensor-assay potency score (higher = more potent) turned out to be 0.0614.

Regarding TTTATATTTCTCAGCATCCAGA, the sensor-assay potency score (higher = more potent) is -0.719.

On to TAATCTTGCCCTTCAAACCTTC, for which the sensor-assay potency score (higher = more potent) was -0.52.

Sequence TTCTTAGCACATTAAGTCCAGC registered a sensor-assay potency score (higher = more potent) of -0.826.

TTCTCTTATGATCAAACTCATC came in with a sensor-assay potency score (higher = more potent) of -1.68.

In turn, TAGGGTTACACATCTGCTCCAA showed a sensor-assay potency score (higher = more potent) of 0.367.

TTTCTCAGCATCCAGAACCATG: the sensor-assay potency score (higher = more potent) was -1.49.

In the case of TTGGTTGTCAGAGTAGGTGGTG, the sensor-assay potency score (higher = more potent) was 0.316.

As for AACTTAGTCAATACCATCGAAG, the sensor-assay potency score (higher = more potent) is -0.727.

In a further experiment the target is IBTK. The description is as above. As to conditions: shRNA.
TTTGCTTTCTTGAACATAGTTT yielded a sensor-assay potency score (higher = more potent) of -0.494.

Regarding TTGCACTATACATTGCTGCAAA, the sensor-assay potency score (higher = more potent) is -0.722.

In turn, TAAACTGTAAACAAGACAGTTT returned a sensor-assay potency score (higher = more potent) of -0.0719.

For the sequence TAACACAGACTGTAGCTCCATC, the sensor-assay potency score (higher = more potent) was -0.515.

In turn, TAAGCCAATCTAACACTCCTTT displayed a sensor-assay potency score (higher = more potent) of 0.0727.

The sequence TAGCATAGCAGCATTCTTCAGG came in with a sensor-assay potency score (higher = more potent) of -0.0417.

As to TAAACAGCTTCTCTAGTCCATA, the sensor-assay potency score (higher = more potent) is -1.24.

Regarding TTCTTGAACATAGTTTCCGAAT, the sensor-assay potency score (higher = more potent) is -1.25.

As to TCTTCTTGCACTGATAGTCTGC, the sensor-assay potency score (higher = more potent) was -0.142.

On to TTGAGCTTGATTACTTTTGTAA, for which the sensor-assay potency score (higher = more potent) is 0.24.

As for TTATCTTGAATATACAGACTAA, the sensor-assay potency score (higher = more potent) was -0.465.

TAATACAACAGTATGATCCTTA yielded a sensor-assay potency score (higher = more potent) of 1.02.

A further experiment deals with ICAM4. The description is as above. Particulars: shRNA.
TAGCCCACCGGGAACACTGTAG displayed a sensor-assay potency score (higher = more potent) of -0.579.

Take TTGTAGGCGGTGATCCTGGAGG: the sensor-assay potency score (higher = more potent) was -1.08.

On to TGCACAGCCACGAACTCCGGGC, for which the sensor-assay potency score (higher = more potent) is -1.29.

TTTGTAGGCGGTGATCCTGGAG returned a sensor-assay potency score (higher = more potent) of -0.0996.

TTTTCCTGCGCAGGTCACGAGG: the sensor-assay potency score (higher = more potent) was -1.77.

The sequence TAGGCGGTGATCCTGGAGGTGG registered a sensor-assay potency score (higher = more potent) of -1.35.

For the sequence TTGAGCTGCACTGACTTCCCCG, the sensor-assay potency score (higher = more potent) came out at 0.304.
